Molecules are shown by their SMILES. Records with an inconclusive call do not appear. A call without a number means that no potency is given here. Some structures have more than one record in an assay (separate samples or runs), and their calls can disagree. Active and inactive are the calls of the source. Calls follow the shape of the full dose curve.

Acetylcholinesterase (Homo sapiens), sequence (P22303 whole entry, looked up): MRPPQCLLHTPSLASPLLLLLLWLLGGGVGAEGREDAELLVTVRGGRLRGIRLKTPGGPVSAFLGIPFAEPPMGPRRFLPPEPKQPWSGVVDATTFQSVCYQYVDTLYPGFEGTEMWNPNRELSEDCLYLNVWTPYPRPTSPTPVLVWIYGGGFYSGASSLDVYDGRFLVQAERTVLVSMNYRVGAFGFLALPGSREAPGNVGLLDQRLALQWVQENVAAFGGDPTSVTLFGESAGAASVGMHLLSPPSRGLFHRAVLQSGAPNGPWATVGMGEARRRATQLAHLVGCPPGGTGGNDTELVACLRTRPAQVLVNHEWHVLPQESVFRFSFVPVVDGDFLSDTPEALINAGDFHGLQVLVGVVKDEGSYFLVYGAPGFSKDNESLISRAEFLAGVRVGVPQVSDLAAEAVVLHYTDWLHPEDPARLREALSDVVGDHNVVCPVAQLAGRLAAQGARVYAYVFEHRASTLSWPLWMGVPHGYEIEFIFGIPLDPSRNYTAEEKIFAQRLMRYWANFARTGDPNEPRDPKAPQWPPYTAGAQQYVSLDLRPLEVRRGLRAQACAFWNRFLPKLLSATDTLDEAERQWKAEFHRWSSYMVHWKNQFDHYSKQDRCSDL

The first test deals with Acetylcholinesterase (Homo sapiens) (UniProt P22303). Nature of the test: Acetylcholinesterase (AChE) small molecule antagonists: enzyme-based qHTS assay (AID 1347397). Also: nearly all actives have a fitted effect of over 55% in size. Particulars: Potency: AChE enzyme activity inhibition; outcome: AChE enzyme activity inhibition; series mostly up to 115 µM. An outline of the steps:
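rhAChE 50 mU/mL (dispensed) + cpd or DMSO, 30 min RT; add DTNB/acetylthiocholine cocktail, 10 min RT; colorimetric thiocholine readout. qHTS, 1536-well format.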
For `Cc1ccccc1`, the Potency entry was “inactive”.

With `O=C(Cc1ccccc1)c1ccccc1`, the Potency entry is “inactive”.

With `CCCCNC(=O)OCC#CI`, the Potency result was “inactive”.

Regarding `C[N+](C)(C)CCOC(=O)C(O)(c1ccccc1)c1ccccc1`, the Potency entry is “inactive”.

Turning to `OCC1CO1` (stereo not drawn), the Potency result was “inactive”.

On to `C#CC(O)(C=CCl)CC` (stereo not drawn), for which the Potency result is “inactive”.

With `C1CS1`, the Potency entry was “inactive”.

For `Nc1ccc2c(c1)Cc1ccccc1-2`, the Potency result was “inactive”.

In the case of `CCCC[N+](CCCC)(CCCC)CCCC`, the Potency entry was “inactive”.

Turning to `Nc1cccc2ccccc12`, the Potency result was “inactive”.

For `Cc1ccc2c(C)cccc2c1`, the Potency entry is “inactive”.

As for `CC(C)[C@@H](C(=O)O[C@@H](C#N)c1cccc(Oc2ccccc2)c1)c1ccc(Cl)cc1`, the Potency result is “inactive”.

For the compound `CCOP(=O)(O)C(N)=O`, the Potency result is “inactive”.

Turning to `CCCSP(=S)(OCC)Oc1ccc(SC)cc1` (stereo not drawn), the Potency entry is “inactive”.

Take `Clc1ccccc1`: the Potency result was “inactive”.

`CCC1(C2=NCCN2)Cc2ccccc2O1` (stereo not drawn): the Potency result was “inactive”.

With `O=P(OCC(Br)CBr)(OCC(Br)CBr)OCC(Br)CBr` (stereo not drawn), the Potency result is “inactive”.

In the case of `OC[P+](CO)(CO)CO`, the Potency result was “inactive”.

On to `CC1(C)CC(=O)CC(C)(C)N1[O]`, for which the Potency result is “inactive”.

As to `COC1=CC(=O)O[C@@H](/C=C/c2ccc3c(c2)OCO3)C1`, the Potency entry is “inactive”.

With `CCc1cnc(C2=NC(C)(C(C)C)C(=O)N2)c(C(=O)O)c1` (stereo not drawn), the Potency result is “inactive”.

In the case of `CC(C)(C)CC(C)(C)c1ccc(O)cc1`, the Potency entry was “inactive”.

For the compound `CCCCC(CC)COC(=O)c1c(Br)c(Br)c(Br)c(Br)c1C(=O)OCC(CC)CCCC` (stereo not drawn), the Potency result was “inactive”.

In the case of `C[C@]12CC[C@H]3[C@@H](CCC4=CC(=O)CC[C@@H]43)[C@@H]1CC[C@@H]2OC(=O)CCc1ccccc1`, the Potency entry is “inactive”.

For the compound `C=C(C)C(=O)OCCCCOC(=O)C(=C)C`, the Potency entry is “inactive”.

Consider `Nc1c(Br)cc(Br)c2c1C(=O)c1ccccc1C2=O`, for which the activity change, negative = inhibition is 0.0969% [at 23.6 µM] (inactive).

Take `CCCCCBr`: the Potency entry was “inactive”.

In the case of `O=C(O)C(F)(F)C(F)(F)C(F)(F)C(F)(F)C(F)(F)C(F)(F)C(F)(F)C(F)(F)F`, the Potency result was “inactive”.

Turning to `O=C(O)COc1cc(Cl)c(Cl)cc1Cl`, the Potency entry is “inactive”.

Regarding `O=S(=O)(c1ccccc1)c1ccccc1`, the Potency entry was “inactive”.

Take `O=C(O)c1ccc(=O)[nH]c1`: the Potency entry was “inactive”.

On to `CCOP(=S)(OCC)SCSc1cc(Cl)ccc1Cl`, for which the Potency entry is “inactive”.

Regarding `CCCCC(CC)CO[N+](=O)[O-]` (stereo not drawn), the Potency entry was “inactive”.

Consider `COc1cc(C[C@@H](C)N)c(OC)cc1Br`, for which the Potency result is “inactive”.

On to `O=C1NC(=O)C(=O)C(=O)N1`, for which the Potency result was “inactive”.

Take `CC(C)C1(C)N=C(c2ncccc2C(=O)O)NC1=O` (stereo not drawn): the Potency result was “inactive”.

As for `O=CC=O`, the Potency result was “inactive”.

In the case of `CN1CC[C@]23c4c5ccc(O)c4O[C@H]2[C@@H](O)CC[C@H]3[C@H]1C5`, the Potency result is “inactive”.

As for `O=C(Cc1ccccc1)OCCc1ccccc1`, the Potency result is “inactive”.

A further test has the same target. The experiment in a line: Acetylcholinesterase (AChE) small molecule antagonists: fluorescence cell-based qHTS assay (AID 1347398). Also: nearly all actives have a fitted effect of over 50% in size. Also: potency is read from the fitted curve at half-maximal effect. The following applies: SH-SY5Y cells; Potency: AChE activity; outcome: AChE activity; series mostly up to 115 µM. An outline of the steps:
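Read-out is Thiolite Green fluorescence at Ex/Em = 490/520 nm, formed by reaction with thiocholine released when cellular AChE in SH-SY5Y cells hydrolyzes acetylthiocholine. Compounds were preincubated 30 min at 37 C before substrate.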
For `Cc1ccccc1`, the Potency result is “inactive”.

On to `O=C(Cc1ccccc1)c1ccccc1`, for which the Potency result is “inactive”.

In the case of `CCCCNC(=O)OCC#CI`, the Potency entry was “inactive”.

Consider `C[N+](C)(C)CCOC(=O)C(O)(c1ccccc1)c1ccccc1`, for which the Potency result is “inactive”.

Consider `OCC1CO1` (stereo not drawn), for which the Potency entry was “inactive”.

As for `C#CC(O)(C=CCl)CC` (stereo not drawn), the Potency result was “inactive”.

For `C1CS1`, the Potency result was “inactive”.

Turning to `Nc1ccc2c(c1)Cc1ccccc1-2`, the Potency result was “inactive”.

With `CCCC[N+](CCCC)(CCCC)CCCC`, the Potency entry is “inactive”.

Turning to `Nc1cccc2ccccc12`, the Potency result is “inactive”.

Take `Cc1ccc2c(C)cccc2c1`: the Potency result is “inactive”.

Turning to `CC(C)[C@@H](C(=O)O[C@@H](C#N)c1cccc(Oc2ccccc2)c1)c1ccc(Cl)cc1`, the Potency entry was “inactive”.

On to `CCOP(=O)(O)C(N)=O`, for which the Potency entry was “inactive”.

As for `CCCSP(=S)(OCC)Oc1ccc(SC)cc1` (stereo not drawn), the Potency entry was “inactive”.

As to `Clc1ccccc1`, the Potency result is “inactive”.

As for `CCC1(C2=NCCN2)Cc2ccccc2O1` (stereo not drawn), the Potency result was “inactive”.

Take `O=P(OCC(Br)CBr)(OCC(Br)CBr)OCC(Br)CBr` (stereo not drawn): the Potency result was “inactive”.

For the compound `OC[P+](CO)(CO)CO`, the Potency result is “inactive”.

For `CC1(C)CC(=O)CC(C)(C)N1[O]`, the Potency result is “inactive”.

`COC1=CC(=O)O[C@@H](/C=C/c2ccc3c(c2)OCO3)C1`: the Potency entry was “inactive”.

Consider `CCc1cnc(C2=NC(C)(C(C)C)C(=O)N2)c(C(=O)O)c1` (stereo not drawn), for which the Potency result is “inactive”.

As for `CC(C)(C)CC(C)(C)c1ccc(O)cc1`, the Potency is 31.7 µM (active) and inactive.

On to `CCCCC(CC)COC(=O)c1c(Br)c(Br)c(Br)c(Br)c1C(=O)OCC(CC)CCCC` (stereo not drawn), for which the Potency entry was “inactive”.

`C[C@]12CC[C@H]3[C@@H](CCC4=CC(=O)CC[C@@H]43)[C@@H]1CC[C@@H]2OC(=O)CCc1ccccc1`: the Potency result was “inactive”.

`C=C(C)C(=O)OCCCCOC(=O)C(=C)C`: the Potency entry is “inactive”.

Regarding `Nc1c(Br)cc(Br)c2c1C(=O)c1ccccc1C2=O`, the activity change, negative = inhibition is 2.58% [at 23.8 µM] (inactive).

Regarding `CCCCCBr`, the Potency result is “inactive”.

Consider `O=C(O)C(F)(F)C(F)(F)C(F)(F)C(F)(F)C(F)(F)C(F)(F)C(F)(F)C(F)(F)F`, for which the Potency entry is “inactive”.

Consider `O=C(O)COc1cc(Cl)c(Cl)cc1Cl`, for which the Potency result was “inactive”.

For the compound `O=S(=O)(c1ccccc1)c1ccccc1`, the Potency entry is “inactive”.

Regarding `O=C(O)c1ccc(=O)[nH]c1`, the Potency result was “inactive”.

On to `CCOP(=S)(OCC)SCSc1cc(Cl)ccc1Cl`, for which the Potency result is “inactive”.

Consider `CCCCC(CC)CO[N+](=O)[O-]` (stereo not drawn), for which the Potency result was “inactive”.

Turning to `COc1cc(C[C@@H](C)N)c(OC)cc1Br`, the Potency result is “inactive”.

For `O=C1NC(=O)C(=O)C(=O)N1`, the Potency entry is “inactive”.

For the compound `CC(C)C1(C)N=C(c2ncccc2C(=O)O)NC1=O` (stereo not drawn), the Potency entry was “inactive”.

In the case of `O=CC=O`, the Potency entry is “inactive”.

With `CN1CC[C@]23c4c5ccc(O)c4O[C@H]2[C@@H](O)CC[C@H]3[C@H]1C5`, the Potency result is “inactive”.

Turning to `O=C(Cc1ccccc1)OCCc1ccccc1`, the Potency result was “inactive”.
